Compound activity: PubChem BioAssay, several laboratories
An excerpt weighted towards active compounds, which were near 4% of everything screened.
FAS-TE inh = inhibitors of human fatty acid synthase thioesterase domain. inhibition, % at 15 µM. recombinant FAS-TE, OMFH fluorogenic substrate, fluorescence endpoint. 0.67% of 360,000 active;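 active means compounds whose normalised, plate-corrected inhibition of enzyme fluorescence in the single-dose primary screen is 50% or more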
ADAM10 inh = inhibitors of human ADAM10; 0.62% of 370,000 active; recombinant ADAM10, EDANS/DABCYL FRET peptide cleavage, 3 h; inhibition, % at 7 µM; O14672;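 active means inhibition above a per-campaign cutoff equal to the mean of compounds falling between control-based bounds plus 3 SD, cut at about 20% in these data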
Target sequence (O14672 214-748 limits assumed): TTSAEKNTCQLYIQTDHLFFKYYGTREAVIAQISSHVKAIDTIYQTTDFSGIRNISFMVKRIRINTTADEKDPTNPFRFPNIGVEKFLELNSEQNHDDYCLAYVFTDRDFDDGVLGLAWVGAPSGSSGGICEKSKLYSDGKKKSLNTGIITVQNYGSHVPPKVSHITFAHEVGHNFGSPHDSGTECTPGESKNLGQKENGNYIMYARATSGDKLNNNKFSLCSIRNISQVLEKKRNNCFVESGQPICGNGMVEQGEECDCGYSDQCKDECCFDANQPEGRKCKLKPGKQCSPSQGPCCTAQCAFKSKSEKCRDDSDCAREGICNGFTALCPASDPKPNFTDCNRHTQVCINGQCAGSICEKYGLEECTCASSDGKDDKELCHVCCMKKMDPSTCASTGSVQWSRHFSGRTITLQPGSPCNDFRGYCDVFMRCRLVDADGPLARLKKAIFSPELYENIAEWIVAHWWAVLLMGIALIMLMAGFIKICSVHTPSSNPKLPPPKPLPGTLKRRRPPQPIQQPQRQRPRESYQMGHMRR
aDG glyco act = increases alpha dystroglycan glycosylation. Pro5-aDG cells, alpha-DG glycosylation AlphaScreen (IIH6); 0% Pro5, 100% B10-LARGE cell signal. activation, % at 10 µM. 0.22% of 360,000 active;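 active means activation of at least 8% versus controls, or a plate z-score of at least 8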;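 further: Pro5 are CHO cells carrying HIG-tagged alpha-DG that lacks glycosylation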
GRIN3A LBD mod = NR3A (human) ligand-binding domain modulation. AID 1259313. NR3A LBD differential scanning fluorimetry, Tm shift; 0% = protein alone, 100% = glycine-bound protein. Tm shift relative to glycine control, % at 25 µM. 2.5% of 340,000 active;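 active means melting temperature shift of at least 10% of the positive control shift, at one fixed dose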
ADAM17 inh = ADAM17 inhibition, QFRET primary screen; P78536; recombinant ADAM17, EDANS/DABCYL FRET peptide cleavage; inhibition, % at 6.95 µM; 0.83% of 370,000 active;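 active means inhibition above the mean of compounds lying between control limits plus 3 SD, set per campaign, cut at about 8.5% in these data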
Large screens that a line does not name were inactive.

Cc1cc(C)c(C(=O)COC(=O)CN2C(=O)NC3(CCCC3)C2=O)cc1C	none
Cc1cc(Cl)ccc1Nc1ncccc1C(N)=O	GRIN3A LBD mod 151
COc1ccc(C(=O)NCCCCCC(=O)N/N=C/c2ccco2)cc1OC	none
Cc1cccc(NS(=O)(=O)c2cc3c4c(c2)CC(=O)N4CCC3)c1C	none
CSCCC(NC(=O)c1ccc(C)o1)C(=O)O (configuration not stated)	GRIN3A LBD mod 15
CCOc1ccc(OCC)c(NC(=O)c2nnn(CC(=O)Nc3cc(C)cc(C)c3)c2N)c1	GRIN3A LBD mod 16
C=CCNC(=O)c1ccc2nccnc2c1	none
Nc1n[nH]c(C2CC2)c1N=Nc1ccc(Cl)cc1	GRIN3A LBD mod 11
Cc1ccc(-c2csc(NC(=O)/C=C/c3cccs3)n2)cc1C	GRIN3A LBD mod 19.2
O=C(CCCC(=O)Nc1ccc(Br)cc1)N/N=C/c1ccccc1	GRIN3A LBD mod 10
Brc1ccc(/C=N/Nc2ccccc2)cc1	GRIN3A LBD mod 20
Cc1oncc1-c1csc(-c2ccccc2)n1	none
O=[N+]([O-])c1ccc(O)c(/C=N\N=C2c3ccccc3-c3ccccc32)c1	GRIN3A LBD mod 14
Cc1ccc(-n2nc3ccc(NC(=O)c4ccc5c(c4)OCO5)cc3n2)cc1	GRIN3A LBD mod 12.9
COC(=O)c1ccc(-n2c(C)cc(C(=O)COC(=O)CC3Sc4ccccc4NC3=O)c2C)cc1 (configuration not stated)	none
Cc1ccc(C)c(N2CCN(C(=O)CCc3nc(-c4cccc(Cl)c4)no3)CC2)c1	GRIN3A LBD mod 17
CCOC(=O)C1(C(F)(F)F)N=C(C(F)(F)F)Nc2ccc(F)cc21 (configuration not stated)	none
CCCn1nc(C(=O)Nc2cc(S(=O)(=O)Nc3ccc(OC)cc3)ccc2O)c2ccccc2c1=O	GRIN3A LBD mod 27
CCCCCCCCCCOC(=O)Cn1c(COc2ccccc2)[n+](C)c2ccccc21	none
COc1cccc(Nc2nc(-c3sc(C)nc3C)cs2)c1	GRIN3A LBD mod 12
CCOC(=O)c1ccc(/C=C2/C=C(c3ccccc3)N(c3ccc(Cl)c(C(=O)O)c3)C2=O)cc1	GRIN3A LBD mod 21
Cc1ccc2cc3cc(C(=O)NCCCN4CC(C)CC(C)C4)oc3nc2c1 (configuration not stated)	none
CNC(=O)CC1C(=O)N(c2ccc(Cl)cc2)C(=S)N1NC(=O)c1cccc(F)c1 (configuration not stated)	none
Cn1c(=O)[nH]c(=O)c2c1nc1n2CCN1Cc1ccccc1	none
COc1ccc(-c2ccc3oc(-c4ccsc4)cc(=O)c3c2)cc1F	none
Cc1ccc(C(CC(=O)N2CCCCC2)c2ccccc2)c(O)c1C (configuration not stated)	GRIN3A LBD mod 13
COc1ccc(N2C(=O)C3C4C=CC(c5ccccc5)(C3C2=O)C2C(=O)N(c3ccc(OC)cc3)C(=O)C42)cc1 (configuration not stated)	GRIN3A LBD mod 12.1
Cc1ccccc1C(=O)Nc1ccc(C(=O)N/N=C/c2ccc(O)c(Br)c2)cc1	GRIN3A LBD mod 28
COc1cccc(Oc2cn[nH]c2-c2ccc(O)cc2O)c1	GRIN3A LBD mod 28.3
O=C(c1cc2cc(Cl)ccc2o1)N1CCCCCC1	none
CC(C)OC(=O)C(C(=O)C(F)(F)F)c1cc(NS(=O)(=O)c2ccc3ccccc3c2)c2ccccc2c1O (configuration not stated)	GRIN3A LBD mod 24.3 (no result: ADAM10 inh, ADAM17 inh)
COCCn1c(SCC(=O)Nc2ccc(Cl)c(S(=O)(=O)N(C)C)c2)nc2ccccc21	none
O=C(COc1ccccc1[N+](=O)[O-])NCCC1=CCCCC1	GRIN3A LBD mod 11
CC1(C)Cc2c(sc(NC(=O)C3CC(Cl)=CCC3C(=O)O)c2C#N)CO1 (configuration not stated)	none
COc1ccc(NC2CCCN(C(=O)c3c(C)noc3C)C2)cc1 (configuration not stated)	none
O=C(CN1CCOCC1)Nc1cccc(C(F)(F)F)c1	none
COc1ccc2cc(-c3ccsc3)ncc2c1	GRIN3A LBD mod 30
COc1c(/C=N/Nc2ccc([N+](=O)[O-])cc2[N+](=O)[O-])c(C)nn1-c1ccccc1	none
Cc1ccc2c(c1)CC1(CN2C)C(=O)OC2(CCCCC2)OC1=O	none
